Compound activity deposited in PubChem BioAssay by several laboratories.
BoNT A protease: blocks Botulinum neurotoxin A light chain protease | multiplex microsphere protease substrate cleavage, flow cytometry | inhibition, % at 10 µM | 360,000 tested, 0.17% active
PfHsp40 yeast: compounds rescuing yeast from Plasmodium falciparum HSP40 toxicity | 340,000 tested, 0.68% active | S. cerevisiae expressing PfHsp40, growth rescue, ATP luminescence | AID 504582 | growth rescue, % at 12.5 µM; in the data active = growth rescue above about 28%, passing the limit was not always enough; inconclusive = no clear call, values can overlap the other calls;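 also: yeast W303a lacking pdr1 and pdr3 grown in galactose medium; growth measured after three days at 30 °C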
BoNT-F LC inh: blocks Botulinum neurotoxin F light chain protease; 360,000 tested, 0.22% active; Multiplex microsphere protease cleavage assay, flow cytometry; inhibition, % at 10 µM; in the data active = inhibition above about 35%, passing the limit was not always enough; inconclusive = no clear call, values can overlap the other calls
Anthrax LF prot: blocks Bacillus anthracis lethal factor protease; P15917; multiplex microsphere protease cleavage assay, LF; inhibition, % at 10 µM; 360,000 tested, 0.12% active; AID 588501
Autofluor counter: counter-screen for toxin protease inhibitors: compound fluorescence; fluorescence intensity (test concentration not listed); compound autofluorescence counterscreen, microsphere flow cytometry; stronger effect = higher value; 360,000 tested, 3.1% active; AID 624483; in the data active = fluorescence intensity above about 16000; inconclusive = no clear call, values can overlap the other calls
MazF activator: increases E. coli MazEF RNase cleavage of RNA; 350,000 tested, 0.32% active; P0AE70; activation, % at 20 µM; FAM/BHQ RNA-DNA oligo cleavage fluorescence, 5 h; AID 504720; in the data active = activation above about 50%
Target sequence (P0AE70 whole entry, looked up): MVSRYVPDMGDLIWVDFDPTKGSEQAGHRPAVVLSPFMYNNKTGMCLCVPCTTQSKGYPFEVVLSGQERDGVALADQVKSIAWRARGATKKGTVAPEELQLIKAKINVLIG
Of the large screens only hits and unclear results are named; the others gave an inactive call. Hits are enriched below; roughly 4.3% of the tested compounds scored in any of these assays. Rule as the data show it, unless noted: active = inhibition above about 30%; inconclusive = no clear call, values can overlap the other calls; inactive = below that.

O=C(Nc1ccccc1Cl)N1CCN(c2ccc3nnc(-c4ccc(F)cc4)n3n2)CC1	BoNT A protease inconclusive, Autofluor counter 20523
Cc1ccc(C(=O)CN(CCCC(N)=O)S(=O)(=O)c2ccc([N+](=O)[O-])cc2)cc1	none
O=C(COc1ccc([N+](=O)[O-])cc1)Nc1nc(-c2ccccn2)cs1	PfHsp40 yeast 271
COCCNCCCCOc1c(Cl)cc(C)cc1Br	Autofluor counter 20464
Cc1c(N/N=C(\C#N)C(=O)c2ccc(Cl)cc2)c(=O)n(-c2ccccc2)n1C	PfHsp40 yeast 99
COc1cccc(NC(=O)CN2CCN(CC(=O)Nc3ccc(F)cc3)CC2)c1	none
O=c1c2ccccc2nc(N2CCCC2)n1-c1ccc(Cl)cc1	Autofluor counter 22940
CSc1nc(N)nc(SCC(=O)c2ccccc2)c1C#N	none
O=C(N/N=C/C(Br)=C/c1ccccc1)C(O)c1ccccc1 (stereo not drawn)	BoNT-F LC inh inconclusive
Cc1cccc(NC(=O)CCc2c(C)nc3ncnn3c2C)n1	none
O=C1CCN(Cc2ccccc2)N1	none
O=C(CCCN1C(=O)C(c2ccccc2)Oc2cccnc21)Nc1cccc(F)c1 (stereo not drawn)	none
COc1cccc(C(=O)c2cc3cc(Cl)ccc3[nH]2)c1	none
CCCCc1ccc(-c2csc(/C(C#N)=C/c3ccco3)n2)cc1	none
O=C1CCC(c2ccccc2)N1c1ccccc1 (stereo not drawn)	none
Cc1ccc(Oc2ccc(NC(=O)CCC(=O)OCC(=O)c3cccs3)cc2)cc1C	Autofluor counter 16284
CC(C)OP(=O)(OC(C)C)C(O)c1ccc(N(C)C)cc1 (stereo not drawn)	none
COc1ccc(C(=O)NC(=S)NNC(=O)c2c(-c3ccccc3)noc2C)cc1OC	PfHsp40 yeast 31
Cc1cc(Nc2ccc3c(c2)OCCO3)n2ncnc2n1	Autofluor counter 22455
Cc1nc(N)nc(N)c1Oc1ccc(Cl)cc1	none
CCOc1cc(CNCc2ccncc2)cc(Br)c1OCc1ccc(F)cc1	Autofluor counter 20403
O=C1SC(SCc2ccccc2)=N/C1=C\c1ccco1	Autofluor counter 23038
NC(=S)NN=Cc1c[nH]c2nccnc12	none (no result: PfHsp40 yeast)
CSc1ccc(NC(=O)N2CCN(c3nc4ccccc4s3)CC2)cc1	BoNT A protease inconclusive, Autofluor counter 21539
COc1cc(/C=C/C(=O)O)cc(S(=O)(=O)Nc2ccccc2Oc2ccccc2)c1OC	none
Cc1cccn2c(=O)nc(SCC(=O)N3CCC(C)CC3)nc12	PfHsp40 yeast inconclusive
COc1ccc(-c2ccc(C3C(C#N)=C(N)Oc4n[nH]c(C)c43)o2)cc1 (stereo not drawn)	BoNT A protease inconclusive, Autofluor counter 21391
Cc1cc2cc(C)c3nnc(SCc4ccccn4)n3c2cc1C	none
Cc1ccccc1-n1c(SCc2c(C)noc2C)nnc1-c1ccncc1	BoNT A protease inconclusive, Anthrax LF prot inconclusive, Autofluor counter inconclusive
Cc1cccc(C)c1NC(=O)CNC(=O)c1ccc(N2CCCC2=O)cc1	none
CCc1cccc2c(C(=O)CSc3nnc(-c4ccoc4C)n3C)c[nH]c12	Autofluor counter 22498
O=C(c1ccccc1OCc1ccccc1Br)N1CCN(c2ncccn2)CC1	Autofluor counter 16398
CCN(Cc1ccccc1)S(=O)(=O)c1csc(C(N)=O)c1	none
N#CCCSc1ncnc2c1oc1ccccc12	Autofluor counter 18891
CCOC(=O)C1=C(Cn2cnc3ccccc32)NC(=O)NC1c1cc(C)ccc1C (stereo not drawn)	none
CCCCSc1nnc(-c2cc(Br)ccc2N)c(=O)[nH]1	BoNT A protease inconclusive, Autofluor counter 20791
CCCn1c(=O)c2ccccc2n2c(SCC(=O)NCc3cccs3)nnc12	none
Cc1ccc(S(=O)(=O)N2CCCCC2C(=O)O)cc1 (stereo not drawn)	none
CCn1c(C(=O)O)c(CC(=O)N(C)c2ccc(OC)cc2OC)c2ccccc21	none (no result: PfHsp40 yeast)
COc1ccc(NC(=O)C(C)N2c3cccc4cccc(c34)S2(=O)=O)cc1 (stereo not drawn)	Autofluor counter 22225
CCC(C)NC(=O)c1ccc(CNS(=O)(=O)c2ccc3c(c2)C(C)(C)C(=O)N3C)cc1 (stereo not drawn)	MazF activator 107
Cc1ccc(C(=O)Nc2nc(-c3ccccn3)cs2)o1	none (no result: BoNT A protease, BoNT-F LC inh, Anthrax LF prot, Autofluor counter)
COc1cccc(-c2c(NC(=O)c3ccco3)n(-c3ccc(C)cc3)nc(C)c2=O)c1	Autofluor counter 16965
Cc1cccc(C)c1N(CC(=O)N1CCCC1)S(C)(=O)=O	BoNT-F LC inh inconclusive
C[C@@H]1CN([C@H](C)CO)C(=O)CCCn2nncc2CO[C@@H]1CN(C)C(=O)c1cc(-c2ccccc2)on1	none (no result: PfHsp40 yeast)
O=C(Cc1csc(Nc2nc(=S)[nH]c3ccccc23)n1)NCc1ccc(Cl)cc1	Autofluor counter 23044
CCC(C)n1c(SCC(=O)Nc2ccccc2C(F)(F)F)nc2ccsc2c1=O (stereo not drawn)	Autofluor counter 21867
CCC(C)Sc1cccc(-c2nc3ccccn3c2NCc2ccccc2)c1 (stereo not drawn)	PfHsp40 yeast 219
COc1ccc(NS(=O)(=O)c2cccc(N/C(=N\S(=O)(=O)c3ccccc3)c3ccc(F)cc3)c2)cc1	none
CN(CCOc1ccc(Cl)cc1)c1ccc(S(=O)(=O)N2CCCCC2)cn1	BoNT A protease inconclusive, Autofluor counter 24914
Cc1nn(-c2ccccc2)c2c1C(c1ccco1)C(C#N)=C(N)O2 (stereo not drawn)	BoNT A protease inconclusive, Autofluor counter 23537
O=C1CC(N2CCN(c3cccc(C(F)(F)F)c3)CC2)C(=O)N1c1ccccc1 (stereo not drawn)	BoNT A protease inconclusive, Autofluor counter 20561
Cc1c(N(C)S(=O)(=O)c2ccc(Cl)c(C(=O)NCC(C)(C)N3CCOCC3)c2)c(=O)n(-c2ccccc2)n1C	none
CC(C)N(C)c1ncnc2c1ncn2[C@H]1CN(Cc2ccc(-c3ccccc3)cc2)C[C@@H](CO)O1	none (no result: PfHsp40 yeast, MazF activator)
O=S(=O)(NCc1ccccc1)c1ccc(Br)c2nsnc12	none
COc1ccccc1NS(=O)(=O)c1cc(C(=O)NCc2ccco2)ccc1C	Autofluor counter 17992
O=C(Nc1ccccc1)c1ccc(NCC2CCCO2)c([N+](=O)[O-])c1 (stereo not drawn)	none
O=P(Nc1ccccc1)(Nc1ccccc1)c1ccccc1	PfHsp40 yeast 43
CCC(C(=O)OCC(=O)N1CCN(c2ccc(OC)cc2)CC1)c1ccccc1 (stereo not drawn)	none
Cc1cccc2cc(C(c3nnnn3CC3CCCO3)N3CCOCC3)c(=O)[nH]c12 (stereo not drawn)	BoNT A protease inconclusive, Autofluor counter 18150
CCCCNC(=O)c1ccc(CS(=O)(=O)c2cccc(C(F)(F)F)c2)o1	Autofluor counter 21163
O=C(Nc1ccc2c(c1)OCCO2)c1ccc(Cl)c([N+](=O)[O-])c1	none
O=C(NCc1ccco1)c1ccc(CS(=O)(=O)c2cccc(C(F)(F)F)c2)o1	Autofluor counter 22579
CCOc1cc(NC(=S)Nc2cccc(OC)c2)c(OCC)cc1NC(=O)C1CC1	Autofluor counter 23099
CN(C)n1cccc1/C=C(\C#N)S(=O)(=O)c1ccc(Cl)cc1	PfHsp40 yeast 49
CCC(C)N(CC(=O)NCc1ccc(OC)cc1)C(=O)c1csnn1 (stereo not drawn)	BoNT A protease inconclusive, Autofluor counter 16830
